Twelve molecules from PubChem BioAssay (NCI) can be followed below.

Structures are written as SMILES. The panel holds about 79,000 compounds, 15% with a hit somewhere; the sample as a whole holds those more often. Values without a mark were called inactive. The source made the active and inactive calls. Cut-off read from the data, not from the text of the source: active = growth inhibition above about 70%; inactive = the rest.

The nature of the test: NCI Yeast Anticancer Drug Screen. Data for the bub3 strain (AID 167). The settings on record: S. cerevisiae bub3 mutant strain, at 5.0 µM (retest, dose inferred, filed as 0.5), active compounds read high. In outline:
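Inhibition values come from growth of compound-treated mutant yeast normalised to vehicle-treated controls.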
As for `COc1ccc(P2(=S)Oc3ccc(C(c4ccccc4)(c4ccccc4)c4ccccc4)cc3O2)cc1` (configuration not stated), the growth inhibition is 7%. The result for `Cc1cc[n+](C2=C(Nc3c(C)cccc3C)C(=O)c3ccccc3C2=O)cc1` reads 6%.

Turning to `C(#C[PH+](c1ccccc1)c1ccccc1)c1ccccc1.C(#C[PH+](c1ccccc1)c1ccccc1)c1ccccc1.C(#C[PH+](c1ccccc1)c1ccccc1)c1ccccc1.[C-]#[O+].[C-]#[O+].[C-]#[O+].[Cr]`, the growth inhibition was 44%. The result for `CC(=O)O.[RuH].c1ccc([PH+](c2ccccc2)c2ccccc2)cc1.c1ccc([PH+](c2ccccc2)c2ccccc2)cc1.c1ccc([PH+](c2ccccc2)c2ccccc2)cc1` reads 35%.

Take `O=C(N/N=C/c1cc(Br)cc(Br)c1[O-])c1ccccc1O.O=C(N/N=C/c1cc(Br)cc(Br)c1[O-])c1ccccc1O.[Ni+2]`: the growth inhibition is 96% (active). For `O=C(C[n+]1ccccc1)C1CCc2ccccc2C1` (configuration not stated), the growth inhibition is -2%. The result for `CC(=O)[O-].CC(=O)[O-].O=C(N/N=C/c1cc(Cl)cc(Cl)c1[OH2+])c1ccncc1.[Zn+2]` reads 1%; that for `ClCCN(CCCl)CCN1c2ccc3ccccc3c2Sc2ccc3ccccc3c21`, 1%.

For `C=CCc1cc(Cl)ccc1OC(=O)N(C)C`, the growth inhibition was 0%. In the case of `CC(=O)[O][Sn]([CH3])([CH3])[c]1ccccc1`, the growth inhibition is -6%. The result for `NCCNCCNCCNCCN` (tested in a mixture with another compound) reads -1%; that for `CC(=O)[CH-]C(C)=O.CC(=O)[CH-]C(C)=O.[O-]c1ccccc1.[O-]c1ccccc1.[Ti+4]`, 6%.
